hgDAF12 agonist – H. glycines DAF-12 receptor agonists, primary screen, cell-based, luminescence, HEK293, GAL4 fusion, UAS-luciferase | Nuclear hormone receptor DAF-12 (Heterodera glycines), GAL4 fusion | HEK293 GAL4-hgDAF12 UAS-luciferase reporter, agonist luminescence; normalized to butyrate control | actives 1.8% (n = 370,000) | activation, % at 6.8 µM;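 active = activation above a cutoff set at the mean of all screened compounds plus 3 SD, cut at about 10% in these data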;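 note: 0% = DMSO wells and 100% = sodium butyrate wells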
hcDAF-12 act – H. contortus DAF-12 nuclear receptor activators, primary screen, cell-based, luminescence, HEK293, lit1-tk-luc reporter. actives 1.4% (n = 370,000). HEK293 hcDAF-12 lit1-tk-luc reporter; 0% DMSO, 100% Δ7-dafachronic acid. activation, % at 6.8 µM;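 active = activation above the mean of all tested compounds plus 3 SD, cut at about 5.5% in these data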;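 note: 100% = response to 3 µM Δ7-dafachronic acid high control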
ssDAF-12 act – S. stercoralis DAF-12 nuclear receptor activators, primary screen, cell-based, luminescence, HEK293, GRIP1 co-expression, lit1-tk-luc; activation, % at 6.8 µM; actives 1% (n = 370,000); HEK293 ssDAF-12/GRIP1 lit1-tk-luc reporter; % of 3 µM dafachronic acid response; AID 652126, 2013; Nuclear hormone receptor DAF-12 (Strongyloides stercoralis);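 active = activation above the mean over all tested compounds plus 3 SD, cut at about 0.9% in these data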;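 note: 0% = DMSO-only wells and 100% = 3 µM delta7-dafachronic acid wells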
DAX1 inh-1 – DAX1 (NR0B1) inhibitors, primary screen, cell-based, HEK293, Gal4-DAX1, luciferase luminescence; Nuclear receptor subfamily 0 group B member 1 (Homo sapiens), P51843; HEK293 Gal4-DAX1 luciferase reporter; actives 0.99% (n = 340,000); inhibition, % at 6.75 µM;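 active = inhibition above the mean over all tested compounds plus 3 SD, cut at about 4.2% in these data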;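 note: 0% = DAX1-transfected cells with DMSO and 100% = empty-vector control cells with DMSO; inhibition shows as a rise in luminescence from relieved DAX1 repression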
Target sequence (P51843 207-470 limits assumed): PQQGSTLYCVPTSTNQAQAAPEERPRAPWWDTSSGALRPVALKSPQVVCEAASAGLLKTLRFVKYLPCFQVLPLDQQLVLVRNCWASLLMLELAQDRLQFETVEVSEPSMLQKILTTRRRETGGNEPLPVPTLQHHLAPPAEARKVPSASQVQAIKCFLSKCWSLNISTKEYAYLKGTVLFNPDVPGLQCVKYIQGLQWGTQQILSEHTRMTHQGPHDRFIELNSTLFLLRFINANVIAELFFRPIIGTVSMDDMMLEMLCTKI
AHR act – AHR activators, primary screen, cell-based, luminescence, luciferase reporter, human; Aryl hydrocarbon receptor (Homo sapiens), P35869; AHR-responsive luciferase reporter cells; activation, % at 5 µM; actives 2.5% (n = 320,000); AID 2796, 2010; in the data active = activation above about 47%;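 note: 0% = vehicle wells and 100% = reference agonist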
DAX1 inh-2 – DAX1 (NR0B1) inhibitors on StAR promoter, primary screen, cell-based, luminescence, SF-1 (NR5A1), full-length DAX-1; actives 1.1% (n = 370,000); HEK293T StAR-luciferase reporter, SF-1/DAX-1 repression relief; inhibition, % at 6.8 µM; AID 652010, 2013;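 active = inhibition above the mean over all tested compounds plus 3 SD, cut at about 3.6% in these data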;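 note: 0% = DAX-1 cells with DMSO and 100% = cells lacking DAX-1 with DMSO; higher inhibition means more luminescence from relief of DAX-1 repression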
The depositor's hits bear a star; / = not tested or not shown. Sampled rows, rich in hits. Any-hit rate of the full collection: about 5.7%.

SMILES | hgDAF12 agonist | hcDAF-12 act | ssDAF-12 act | DAX1 inh-1 | AHR act | DAX1 inh-2
O=[N+]([O-])c1cccc(-c2nc(-c3cccs3)c(-c3cccs3)[nH]2)c1 | -3 | -3 | -1 | 0 | 63* | -2
N#C/C(=C(/O)C(Cl)(Cl)Cl)c1nc2ccccc2[nH]1 | -3 | -1 | -2 | -1 | 53* | 0
Nc1ccc(-c2nc3ccc(-c4nc5ccccc5o4)cc3[nH]2)cc1 | -1 | -1 | -1 | -2 | -13 | -1
O=C(Cc1c(F)cccc1Cl)NCc1cccnc1 | 3 | 5.6* | 0 | 1 | 2 | 0
COCC(C)N=C1NN=C(c2c[nH]c3ccccc23)CS1 (centres undefined) | 9 | 6.2* | 1 | 1 | 35 | 1
CC(C)Cc1nnc(NC(=O)C2=COCCO2)s1 | 7 | 2 | -1 | 2 | 7 | 3.8*
O=C(NCCN1CCOCC1)c1ccccc1N1C(=O)[C@@H]2Cc3c([nH]c4ccccc34)C(c3ccc(F)cc3)N2C1=O (some centres undefined) | -2 | 0 | 0 | 1 | 11 | 1
C=CCNc1nc(N)c(C(=O)Nc2cc(C)on2)s1 | 8 | 0 | -1 | 3 | 40 | 2
Cc1ccc(/C=N/NC(=O)c2c[nH]c3ccccc23)s1 | 6 | 1 | 0 | 0 | 50* | 1
COc1cc(OC)c(Nc2cc(C)nc3nc(C)nn23)cc1Cl | -1 | -2 | -1 | 7.2* | 5 | 0
CC1(C)OC(=O)C(=NNc2ccccc2)C(=O)O1 | -1 | -1 | 0 | 0 | -3 | -1
C[C@H]1CNC(=O)c2c(C(=O)N(C)Cc3ccccc3)ncn21 | -1 | 0 | -1 | / | / | 0
CC(C)(C)C(=O)NC(=S)NCc1ccccc1 | -1 | 4 | 0 | -1 | -4 | 1
Cc1n[nH]c(C)c1CCC(=O)N/N=C/c1c[nH]c2ccccc12 | 1 | 6.1* | 2.1* | 1 | 13 | 1
CCOc1ccc(NC(=S)Nc2ccc(OCc3ccccc3)cc2)cc1 | 1 | 0 | 0 | -1 | 2 | 0
CCC(C)C(NC(N)=O)C(=O)Nc1ccc(C(=O)OC)cc1 (centres undefined) | 4 | -1 | -1 | 4.4* | 4 | 1
CN(CCOc1ccc(Cl)cc1)CC(O)c1ccccc1 (centres undefined) | 1 | 0 | -1 | 4.3* | 1 | 0
CCN1CCN(C(=O)c2cc3c(s2)-c2c(C)cccc2OC3)CC1 | / | / | / | 5.9* | 4 | /
NC(=O)C1CCN(C(=O)c2ccc(CS(=O)(=O)c3c(Cl)cccc3Cl)o2)CC1 | 4 | -1 | -1 | 6.9* | 0 | 0
CCC(=O)NNc1nc2c(F)cc(F)cc2s1 | 5 | 1 | 1.1* | 3 | 2 | 0
O=C(NC1CCC1)c1ccc(C#CC2CC2)c[n+]1[O-] | 11* | -1 | 0 | / | / | 2
Cc1ccc([N+](=O)[O-])c(OCc2ncc(Cl)n2C)c1 | 4 | 5 | 1.1* | 0 | 55* | 0
Cc1onc(-c2c(F)cccc2Cl)c1C(=O)Nc1nc2ccccc2[nH]1 | 4 | 2 | 0 | 0 | 48* | 0
COc1ccccc1CNc1nc(=S)[nH]c2cc(OC)c(OC)cc12 | 0 | -1 | -1 | 0 | 15 | 0
CCS(=O)(=O)Nc1c(C(=O)OC)[nH]c2ccccc12 | -2 | 3 | 0 | 0 | 21 | 0
SMILES | hgDAF12 agonist | hcDAF-12 act | ssDAF-12 act | DAX1 inh-1 | AHR act | DAX1 inh-2
Cc1cccc(Nc2nn3c(=O)c4ccccc4nc3s2)c1 | 5 | 2 | -1 | 2 | 3 | 0
CCSc1nnc(N2C(=O)CC(c3ccsc3)C3=C2CC(C)(C)CC3=O)s1 (centres undefined) | -3 | -2 | -1 | 5.3* | 2 | 2
COc1cc(C)ccc1OCc1cc(C(=O)N(C)CCCN2CCOCC2)no1 | 10* | 5 | 1.8* | 2 | 22 | 1
CCOc1ccccc1/C=N/Nc1ccccc1[N+](=O)[O-] | 1 | -1 | -1 | -1 | 14 | 0
CC1=CCC(/C=N\Nc2nnc3c(n2)[nH]c2ccccc23)CC1 (centres undefined) | / | / | / | / | 55* | /
CCOc1ccc2nc(NC(=O)Cn3[nH]c(=O)c4ccccc4c3=O)sc2c1 | 11* | 0 | -1 | 6.8* | 11 | 1
O=C(C(=O)N1CCN(S(=O)(=O)c2ccccc2)CC1)c1cccc(C(F)(F)F)c1 | 1 | -2 | -2 | / | / | 0
COCCn1c(=NC(=O)CCS(=O)(=O)c2ccccc2)sc2c(OC)ccc(OC)c21 | -2 | -2 | -1 | -1 | 51* | -1
O=C(NCC1CCCO1)c1cc2ccccc2o1 (centres undefined) | 2 | 2 | -1 | 0 | 6 | 3
CC(=O)NC12CC3CC(C1)CC(C(=O)N1CCN(S(=O)(=O)c4ccc(C(C)C)cc4)CC1)(C3)C2 | -1 | 1 | -1 | -1 | -1 | 0
Cc1csc(NC(=O)c2cc(-c3ccco3)nc3ccccc23)n1 | 1 | 4 | 8.8* | -1 | 28 | -1
NC(=O)CSc1nnc(-c2ccc(O)cc2)n1Cc1ccco1 | 0 | 0 | -1 | 9.2* | -1 | 0
Cc1nc(CCNS(=O)(=O)c2cccs2)cs1 | 2 | 0 | -1 | 1 | 6 | 1
CCOc1ccccc1C(=O)Nc1ccc(S(=O)(=O)Nc2nccc(C)n2)cc1 | -2 | 6.2* | 0 | 0 | 3 | 0
CC(=O)Nc1nc(-c2ccc3ccccc3c2)cs1 | 13* | 5 | 0 | 3 | -4 | 2
O=C(N/N=C/c1cccnc1)c1cc(-c2ccc(Cl)cc2)nc2ccccc12 | 3 | 1 | -1 | 5.6* | 36 | 0
CCC(CC)C(=O)Nc1cccc(/C(C)=N\NC(=O)c2ccc(C)s2)c1 | 2 | 0 | -1 | 1 | 6 | 0
COc1cccc(C(=O)NCCC2=CCCCC2)c1OC | 8 | 2 | 1 | 4.5* | 28 | 3
Cc1cccc(OCCCC(=O)NCc2ccco2)c1 | / | / | / | 0 | -2 | /
Cc1ccc(-n2c(SCC(N)=O)nc3c([nH]c4ccccc43)c2=O)cc1 | -5 | -2 | -1 | -1 | 30 | -1
CCCn1c(SCC(=O)N2CCN(c3ccccc3)CC2)nc2ccccc2c1=O | 0 | -1 | -1 | -2 | 7 | -1

Bioassay records as filed in PubChem.
